Results: the supplement of paper PMC10849652
Of roughly 7,900 targets only a part is listed; those with a hit were picked by preference. About 0.6% of all pairs of compound and target were hits. A number with no mark means an inactive call.

How the values were obtained:
Assay in all cases: log2 fold change, soluble protein after heating vs DMSO (PISA); higher = thermal stabilisation; K562 cells, 10 uM, 30 min; active = over 0.2 and 3.5 SD of the protein, either way, in both replicates (recomputed)
erlotinib = compound: C#Cc1cccc(Nc2ncnc3cc(OCCOC)c(OCCOC)cc23)c1 [erlotinib]
In short: (§1)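 Soluble protein was quantified by TMTpro 16plex LC-MS/MS after channel sums were equalised. It was obtained as the supernatant after 21,000xg for 90 min from pooled aliquots of K562 cells (2×10^6 cells/mL, 10 μM compound, 30 min) heated for 3 min across 48°C-58°C and extracted in PBS with 0.5% NP-40 at 4°C. Thermal stability values are relative to control samples and come from duplicates. They are given as log2 fold changes.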

[1] = compound: C/C(=N\NC(=O)C1=CC(=CC=C1)S(=O)(=O)N2CCOCC2)/C3=C(C=CC(=C3)Cl)O
In short: as §1

[2] = compound: C1=CC(=C(C=C1Cl)C2=NC3=NC=CN=C3C(=N2)NC4=CC=NC=C4)F
In short: as §1

[3] = compound: C1=CC(=CC=C1C2=NC3=C(N2)C=C(C=C3)C(=O)N)OC4=CC=C(C=C4)Cl
In short: as §1

[4] = compound: C1=CC2=C(C=CC(=C2)/C=C\3/C(=O)NC(=NCC4=CC=CS4)S3)N=C1
In short: as §1

[5] = compound: C1=CC2=NC=CN=C2C=C1/C=C/3\C(=O)NC(=O)S3
In short: as §1

[6] = compound: C1=CC=C(C=C1)C2=NC(=C(N2)C3=CC=NC=C3)C4=CC(=C(C=C4)Cl)O
In short: as §1

[7] = compound: C1=CC=C2C(=C1)C3=NNC4=CC=CC(=C43)C2=O
In short: as §1

[8] = compound: C1CCN(C1)C(=O)NC2=CC=CC(=C2)NC3=NC=C(C(=N3)NCCC4=CN=CN4)Br
In short: as §1

[9] = compound: C1CN(CCC1(CC2=CC=C(C=C2)Cl)N)C3=NC=NC4=C3C=CN4
In short: as §1

Chain of UniProt Q9H8H0 (Q9H8H0 whole entry, looked up): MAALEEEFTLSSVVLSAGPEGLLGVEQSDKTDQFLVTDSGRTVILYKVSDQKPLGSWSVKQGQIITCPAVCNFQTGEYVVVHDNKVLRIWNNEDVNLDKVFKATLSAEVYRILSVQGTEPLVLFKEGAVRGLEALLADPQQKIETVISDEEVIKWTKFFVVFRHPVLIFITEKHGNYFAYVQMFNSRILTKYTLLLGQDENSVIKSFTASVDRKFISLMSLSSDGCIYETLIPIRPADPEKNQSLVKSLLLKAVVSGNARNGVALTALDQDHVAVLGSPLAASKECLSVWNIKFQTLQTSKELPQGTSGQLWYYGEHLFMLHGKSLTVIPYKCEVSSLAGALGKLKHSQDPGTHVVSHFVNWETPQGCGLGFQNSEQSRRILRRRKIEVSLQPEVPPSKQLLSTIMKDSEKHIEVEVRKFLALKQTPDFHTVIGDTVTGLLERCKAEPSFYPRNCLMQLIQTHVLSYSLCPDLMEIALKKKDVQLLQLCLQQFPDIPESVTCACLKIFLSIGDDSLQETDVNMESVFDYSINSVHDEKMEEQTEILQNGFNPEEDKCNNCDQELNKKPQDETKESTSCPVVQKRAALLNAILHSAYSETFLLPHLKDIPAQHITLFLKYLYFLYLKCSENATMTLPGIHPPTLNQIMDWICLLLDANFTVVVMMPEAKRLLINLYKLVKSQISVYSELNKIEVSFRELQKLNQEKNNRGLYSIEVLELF
Chain of UniProt P46934 (P46934 whole entry, looked up): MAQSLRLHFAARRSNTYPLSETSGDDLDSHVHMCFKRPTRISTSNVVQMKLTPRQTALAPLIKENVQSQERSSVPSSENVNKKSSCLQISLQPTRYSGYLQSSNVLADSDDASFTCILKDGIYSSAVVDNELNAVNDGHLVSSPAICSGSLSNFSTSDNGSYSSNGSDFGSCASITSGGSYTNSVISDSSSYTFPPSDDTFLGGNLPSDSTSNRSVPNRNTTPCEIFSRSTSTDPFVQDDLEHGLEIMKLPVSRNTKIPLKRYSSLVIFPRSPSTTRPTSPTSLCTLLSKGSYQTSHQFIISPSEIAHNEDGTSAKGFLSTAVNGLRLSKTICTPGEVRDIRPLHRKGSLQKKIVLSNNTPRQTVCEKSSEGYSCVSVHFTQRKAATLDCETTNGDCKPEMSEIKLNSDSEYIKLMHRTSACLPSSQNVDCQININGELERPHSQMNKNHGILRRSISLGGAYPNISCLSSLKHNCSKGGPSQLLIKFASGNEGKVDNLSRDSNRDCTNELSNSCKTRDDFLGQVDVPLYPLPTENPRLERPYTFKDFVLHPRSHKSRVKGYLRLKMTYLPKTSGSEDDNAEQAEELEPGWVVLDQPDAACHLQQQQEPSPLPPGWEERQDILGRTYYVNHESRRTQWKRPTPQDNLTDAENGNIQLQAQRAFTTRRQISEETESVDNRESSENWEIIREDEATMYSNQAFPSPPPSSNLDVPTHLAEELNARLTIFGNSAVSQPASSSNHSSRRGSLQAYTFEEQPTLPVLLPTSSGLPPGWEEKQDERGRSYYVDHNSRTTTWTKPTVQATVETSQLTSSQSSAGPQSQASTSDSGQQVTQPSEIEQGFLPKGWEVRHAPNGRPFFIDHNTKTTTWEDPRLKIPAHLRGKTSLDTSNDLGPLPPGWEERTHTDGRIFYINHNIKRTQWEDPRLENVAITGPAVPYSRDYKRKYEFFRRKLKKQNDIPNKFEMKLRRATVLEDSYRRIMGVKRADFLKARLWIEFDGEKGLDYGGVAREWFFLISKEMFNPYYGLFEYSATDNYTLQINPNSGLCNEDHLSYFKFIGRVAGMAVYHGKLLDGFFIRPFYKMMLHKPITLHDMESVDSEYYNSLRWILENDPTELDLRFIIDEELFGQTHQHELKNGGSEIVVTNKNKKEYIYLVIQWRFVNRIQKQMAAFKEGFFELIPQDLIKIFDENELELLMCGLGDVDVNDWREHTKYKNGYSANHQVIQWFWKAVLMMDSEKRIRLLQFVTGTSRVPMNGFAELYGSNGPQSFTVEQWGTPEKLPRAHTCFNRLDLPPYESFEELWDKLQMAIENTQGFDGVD
Chain of UniProt O14950 (O14950 whole entry, looked up): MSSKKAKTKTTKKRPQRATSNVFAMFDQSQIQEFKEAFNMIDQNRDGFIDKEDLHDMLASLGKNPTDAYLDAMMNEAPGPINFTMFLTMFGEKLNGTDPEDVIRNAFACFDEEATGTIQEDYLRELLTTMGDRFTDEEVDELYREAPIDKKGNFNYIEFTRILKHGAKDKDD
Chain of UniProt Q00013 (Q00013 whole entry, looked up): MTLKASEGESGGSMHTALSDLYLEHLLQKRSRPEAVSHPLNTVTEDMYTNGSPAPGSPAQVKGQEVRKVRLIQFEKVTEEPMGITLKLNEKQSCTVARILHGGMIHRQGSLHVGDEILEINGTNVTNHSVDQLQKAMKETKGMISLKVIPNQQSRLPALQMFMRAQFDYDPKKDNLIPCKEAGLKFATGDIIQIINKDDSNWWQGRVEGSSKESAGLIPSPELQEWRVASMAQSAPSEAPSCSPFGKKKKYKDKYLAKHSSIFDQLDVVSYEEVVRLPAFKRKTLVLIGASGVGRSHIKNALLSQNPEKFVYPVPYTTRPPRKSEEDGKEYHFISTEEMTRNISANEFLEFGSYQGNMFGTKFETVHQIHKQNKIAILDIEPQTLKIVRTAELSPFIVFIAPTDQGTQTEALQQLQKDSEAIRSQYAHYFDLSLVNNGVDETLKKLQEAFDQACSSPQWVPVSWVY
Chain of UniProt Q969V5 (Q969V5 whole entry, looked up): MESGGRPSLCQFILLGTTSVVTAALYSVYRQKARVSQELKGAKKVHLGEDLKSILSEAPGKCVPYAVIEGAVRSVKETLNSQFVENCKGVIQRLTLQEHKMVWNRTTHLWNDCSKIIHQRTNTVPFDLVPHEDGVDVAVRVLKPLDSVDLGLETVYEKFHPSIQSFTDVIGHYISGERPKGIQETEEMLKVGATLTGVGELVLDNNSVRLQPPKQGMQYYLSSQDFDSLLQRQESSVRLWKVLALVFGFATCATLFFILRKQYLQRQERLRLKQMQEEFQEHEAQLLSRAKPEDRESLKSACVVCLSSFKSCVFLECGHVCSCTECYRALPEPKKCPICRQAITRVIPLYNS
Chain of UniProt Q9BZF1 (Q9BZF1 whole entry, looked up): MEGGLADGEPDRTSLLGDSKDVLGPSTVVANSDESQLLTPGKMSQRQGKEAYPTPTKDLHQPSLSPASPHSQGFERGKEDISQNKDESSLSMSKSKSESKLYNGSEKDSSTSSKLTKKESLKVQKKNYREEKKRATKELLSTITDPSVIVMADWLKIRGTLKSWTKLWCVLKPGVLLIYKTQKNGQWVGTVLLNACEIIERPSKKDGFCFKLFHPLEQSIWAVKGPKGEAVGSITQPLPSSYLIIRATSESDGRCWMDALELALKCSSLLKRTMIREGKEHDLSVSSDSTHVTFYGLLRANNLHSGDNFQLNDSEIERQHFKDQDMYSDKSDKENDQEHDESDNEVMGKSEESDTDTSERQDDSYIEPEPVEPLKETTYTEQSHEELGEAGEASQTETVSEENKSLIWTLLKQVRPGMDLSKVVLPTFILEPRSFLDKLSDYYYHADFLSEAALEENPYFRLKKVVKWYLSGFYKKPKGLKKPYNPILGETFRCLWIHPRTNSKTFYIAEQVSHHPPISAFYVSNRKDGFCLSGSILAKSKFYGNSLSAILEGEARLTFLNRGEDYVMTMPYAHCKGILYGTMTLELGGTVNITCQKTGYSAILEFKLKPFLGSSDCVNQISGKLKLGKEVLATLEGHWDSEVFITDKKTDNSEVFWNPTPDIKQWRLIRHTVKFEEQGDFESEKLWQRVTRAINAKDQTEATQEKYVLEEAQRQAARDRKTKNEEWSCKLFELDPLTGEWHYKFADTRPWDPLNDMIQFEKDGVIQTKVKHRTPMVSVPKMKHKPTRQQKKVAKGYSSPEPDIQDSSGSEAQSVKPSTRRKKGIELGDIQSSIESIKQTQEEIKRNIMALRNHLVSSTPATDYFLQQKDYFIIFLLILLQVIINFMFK
Chain of UniProt Q9NRP0 (Q9NRP0 whole entry, looked up): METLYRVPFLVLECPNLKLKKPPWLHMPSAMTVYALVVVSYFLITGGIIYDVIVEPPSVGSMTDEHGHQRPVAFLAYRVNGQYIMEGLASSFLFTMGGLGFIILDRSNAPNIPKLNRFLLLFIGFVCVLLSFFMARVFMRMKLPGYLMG
Chain of UniProt Q9HBL8 (Q9HBL8 whole entry, looked up): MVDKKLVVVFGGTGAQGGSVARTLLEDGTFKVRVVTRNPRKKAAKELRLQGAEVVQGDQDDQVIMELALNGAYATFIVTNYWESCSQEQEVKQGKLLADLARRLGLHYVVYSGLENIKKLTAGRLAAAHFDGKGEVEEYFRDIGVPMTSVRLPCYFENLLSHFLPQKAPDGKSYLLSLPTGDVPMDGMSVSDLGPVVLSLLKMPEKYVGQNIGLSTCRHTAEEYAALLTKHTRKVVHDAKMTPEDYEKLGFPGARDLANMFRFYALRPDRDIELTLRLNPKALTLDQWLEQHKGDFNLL
Chain of UniProt Q9Y6R0 (Q9Y6R0 whole entry, looked up): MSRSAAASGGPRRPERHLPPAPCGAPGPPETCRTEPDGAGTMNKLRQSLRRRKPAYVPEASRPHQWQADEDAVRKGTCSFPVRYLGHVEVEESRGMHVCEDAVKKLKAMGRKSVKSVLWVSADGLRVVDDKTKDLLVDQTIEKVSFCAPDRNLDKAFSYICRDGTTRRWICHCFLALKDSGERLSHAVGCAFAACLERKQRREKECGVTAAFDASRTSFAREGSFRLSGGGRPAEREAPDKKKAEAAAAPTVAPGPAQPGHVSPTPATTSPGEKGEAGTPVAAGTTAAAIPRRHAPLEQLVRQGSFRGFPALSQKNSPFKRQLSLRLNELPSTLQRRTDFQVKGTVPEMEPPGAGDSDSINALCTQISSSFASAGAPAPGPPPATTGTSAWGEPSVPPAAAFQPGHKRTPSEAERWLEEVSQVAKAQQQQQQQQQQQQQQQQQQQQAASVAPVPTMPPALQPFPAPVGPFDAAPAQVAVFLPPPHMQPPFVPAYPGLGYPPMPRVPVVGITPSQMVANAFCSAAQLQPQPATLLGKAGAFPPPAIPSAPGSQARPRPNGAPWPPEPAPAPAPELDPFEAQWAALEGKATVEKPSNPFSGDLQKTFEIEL

Row | Target | log2 fold change (erlotinib) | log2 fold change [1] | log2 fold change [2] | log2 fold change [3] | log2 fold change [4] | log2 fold change [5] | log2 fold change [6] | log2 fold change [7] | log2 fold change [8] | log2 fold change [9]
1 | NDUFS4 (UniProt O43181) | -0.001 | -0.031 | -0.004 | 0.07 | -0.093 | 0.077 | -0.104 | -0.081 | 0.082 | 0.111
2 | NMRAL1 (UniProt Q9HBL8) | 0.239 | -0.118 | 0.841 (active) | -0.054 | 0.098 | 0.141 | 0.029 | 0.273 | -0.055 | 0.037
3 | NISCH (UniProt Q9Y2I1) | 0.141 | 0.1 | -0.083 | 0.026 | 0.089 | 0.068 | 0.044 | -0.144 | 0.039 | -0.032
4 | MSH6 (UniProt P52701) | 0.286 | 0.224 | 0.096 | 0.002 | 0.167 | 0 | 0.102 | 0.137 | -0.095 | -0.143
5 | NIPSNAP2 (UniProt O75323) | 0.024 | 0.065 | 0.076 | 0.106 | 0.044 | -0.079 | 0.071 | 0.041 | 0.01 | 0.007
6 | NUMBL (UniProt Q9Y6R0) | -0.001 | 0.021 | -0.026 | -0.095 | 0.085 | -0.047 | 0.042 | 0.056 |  | 
7 | MRPL50 (UniProt Q8N5N7) | -0.107 | -0.033 | 0.048 | 0.004 | -0.008 | 0.066 | 0.312 | 0.072 | -0.084 | -0.073
8 | MPHOSPH10 (UniProt O00566) | -0.079 | -0.005 | -0.412 | -0.023 | 0.031 | 0.061 | 0.07 | -0.004 | 0.024 | -0.023
9 | NOSIP (UniProt Q9Y314) | 0.062 | 0.16 | 0.049 | -0.05 | -0.041 | 0.039 | -0.033 | -0.03 | -0.234 | -0.249
10 | NCAPH (UniProt Q15003) | 0.201 | 0.09 | 0.008 | -0.059 | 0.024 | 0.022 | -0.009 | 0.02 | -0.004 | -0.096
11 | NCL (UniProt P19338) | -0.154 | -0.231 | -0.723 | -0.012 | -0.109 | -0.017 | -0.112 | 0.061 | 0.037 | -0.148
12 | MTHFS (UniProt P49914) | 0.01 | 0.062 | 0.055 | -0.003 | 0.034 | -0.024 | 0.026 | 0.083 | -0.014 | -0.12
13 | MKNK1 (UniProt Q9BUB5) | 0.305 (active) | 0.09 | -0.05 | 0 | 0.011 | 0.081 | -0.028 | 0.001 | -0.051 | -0.066
14 | MUL1 (UniProt Q969V5) | 0.015 | 0.038 | 0.073 | -0.004 | 0.026 | 0.069 | 0.095 | 0.034 | -0.025 | 0.005
15 | NOL7 (UniProt Q9UMY1) | -0.151 | -0.208 | -0.728 (active) | 0.005 | -0.179 | 0 | -0.071 | -0.058 | 0.045 | -0.189
16 | NASP (UniProt P49321) | -0.018 | 0.048 | 0.079 | -0.018 | -0.02 | 0.059 | -0.018 | -0.004 | 0.001 | -0.022
17 | NFX1 (UniProt Q12986) | 0.065 | -0.024 | -0.26 | 0.058 | 0.042 | -0.069 | -0.039 | -0.107 | 0.014 | 0.048
18 | OSTM1 (UniProt Q86WC4) | 0.034 | 0.111 | 0.077 | 0.107 | -0.106 | 0.001 | 0.044 | -0.047 | -0.035 | -0.002
19 | OSTC (UniProt Q9NRP0) | 0.021 | 0.024 | 0.022 | 0.017 | 0.004 | -0.001 | 0.014 | 0.048 | -0.041 | 0.088
20 | NOL11 (UniProt Q9H8H0) | -0.019 | -0.065 | 0.015 | -0.007 | -0.038 | 0.042 | 0.027 | -0.005 | -0.014 | 0.079
21 | MYL12B (UniProt O14950) | 0.016 | 0.091 | 0.02 | 0.006 | -0.072 | -0.019 | 0.157 | 0.023 | -0.045 | 0.005
22 | NUDT21 (UniProt O43809) | -0.02 | 0.07 | -0.127 | 0.047 | -0.035 | -0.015 | -0.026 | 0.008 | 0.003 | -0.089
23 | NEDD4 isoform 4 (UniProt P46934) | -0.024 | 0.067 | 0.048 | -0.011 | 0.052 | 0.066 | 0.048 | -0.001 | 0.003 | -0.053
24 | OTUD4 (UniProt Q01804) | -0.032 | -0.035 | -0.137 | 0.042 | -0.033 | -0.025 | 0 | 0.038 | -0.011 | 0.04
25 | MRPS25 (UniProt P82663) | -0.069 | -0.023 | -0.022 | 0.084 | -0.048 | 0 | 0.083 | 0.061 | -0.036 | -0.068
26 | NUDCD2 (UniProt Q8WVJ2) | 0.054 | -0.003 | 0.019 | -0.071 | 0.025 | 0.018 | -0.014 | 0.012 | -0.107 | -0.08
27 | OSBP (UniProt P22059) | -0.059 | 0.111 | 0.063 | 0.109 | -0.009 | 0.019 | -0.027 | -0.042 | -0.001 | 0.013
28 | NCOA7 (UniProt Q8NI08) | -0.027 | 0.063 | -0.047 | 0.004 | 0.07 | -0.048 | 0.014 | 0.011 | 0.024 | 0.045
29 | MPP1 (UniProt Q00013) | 0.083 | 0.098 | 0.027 | 0.016 | 0.004 | -0.001 | 0.012 | 0.033 | -0.048 | -0.019
30 | OSBPL8 (UniProt Q9BZF1) | 0.243 | 0.156 | -0.212 | 0.021 | 0.005 | -0.028 | 0.077 | -0.005 | -0.048 | -0.085
